Laboratory results published in PubChem BioAssay.
Potency and affinity values are given separately. The source made the active and inactive calls. No cut-off is given here; in the data, nearly all actives have IC50 up to about 0.91 µM.

biological target: Calcium-dependent protein kinase 4 (Plasmodium falciparum (isolate 3D7)) (UniProt Q8IBS5); assay: PfCDPK4 kinase inhibitors, biochemical, TCAMS library (AID 1159588); settings: recombinant PfCDPK4, Kinase-Glo ATP depletion luminescence
Sequence (Q8IBS5 whole entry, looked up): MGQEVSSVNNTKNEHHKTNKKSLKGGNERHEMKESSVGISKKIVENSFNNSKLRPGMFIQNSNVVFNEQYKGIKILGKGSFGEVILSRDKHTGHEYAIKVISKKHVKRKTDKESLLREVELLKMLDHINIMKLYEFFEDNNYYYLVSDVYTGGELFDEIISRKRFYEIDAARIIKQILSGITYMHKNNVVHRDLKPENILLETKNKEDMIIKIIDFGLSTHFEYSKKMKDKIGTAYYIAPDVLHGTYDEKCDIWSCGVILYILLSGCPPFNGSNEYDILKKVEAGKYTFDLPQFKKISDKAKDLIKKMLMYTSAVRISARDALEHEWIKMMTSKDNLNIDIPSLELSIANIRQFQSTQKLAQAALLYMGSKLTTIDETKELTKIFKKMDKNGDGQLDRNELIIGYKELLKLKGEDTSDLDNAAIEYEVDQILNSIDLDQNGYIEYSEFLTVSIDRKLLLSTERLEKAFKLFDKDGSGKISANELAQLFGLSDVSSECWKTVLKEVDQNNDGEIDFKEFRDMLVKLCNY

outcome, inactive:
CC(C)COc1ccc(Cl)cc1Cc1ccc(-c2nc3cc(F)c(F)cc3[nH]2)o1, Oc1ccc(CCNc2nc(NCCCOc3cccc(CN4CCCCC4)c3Cl)nc(N3CCNCC3)n2)cc1, O=c1[nH]c2c(cc1CNC1CCCCC1)c(-c1ccc(F)cc1)nn2-c1ccccc1, NC(N)=Nc1ccc(OCCCCCOc2ccc(N=C(N)N)cc2)cc1, COC(=O)c1cccc(CNCc2ccc(-c3ccc(-c4nc5ccc(C(F)(F)F)cc5[nH]4)s3)cc2)c1, COc1ccc2ncc(C#N)c(CCN3CCC(NCc4ccc5c(c4)NC(=O)CO5)CC3)c2c1, CC(Nc1nc(Nc2ccc(F)cc2)nc(SCC(N)=O)n1)c1ccccc1 (centres undefined), Cn1ccnc1CNC(=O)c1ccc(-c2ccc(-c3nc4ccc(C(F)(F)F)cc4[nH]3)s2)cc1, COc1cc2c(cc1S(=O)(=O)c1ccc(NC(=O)c3cccc(C(F)(F)F)c3)cc1)CCN(C)CC2, CCOc1ccc2c(NN=Cc3cccc(F)c3)cc(C)nc2c1, Clc1ccc(OCc2ccccc2)c(-c2nc(-c3nc4ncc(Br)cc4[nH]3)cs2)c1, O=C(CC1CCCC1)Nc1ccc2c(c1)CCC2, Clc1ccccc1CNc1noc(-c2sccc2Br)n1, COc1ccc(NC(=O)Nc2ccc(-c3ccc(-c4nc5ccccc5[nH]4)cc3)cc2)cc1, Nc1cc(-c2cc3c(OCc4ccccc4)cccc3[nH]2)ccn1, CCNc1cc(C(=O)N[C@@H](Cc2ccccc2)[C@H](O)CNC2C3CC4CC(C3)CC2C4)cc(N2CCCCS2(=O)=O)c1 (some centres undefined), CCCNCc1ccc(-c2ccc(CN(C(=O)c3nn(-c4ccccc4)nc3C)C3CCOCC3)cc2)nc1, CN1CCCN(Cc2ccc(-c3cccc(NC(=O)c4cccc(C#N)c4)c3)cc2)CC1, COc1ccc(NC(=O)Nc2cccc(-c3ccc(-c4nc5ccc(C(F)(F)F)cc5[nH]4)cc3)c2)cc1, CCC(C)NS(=O)(=O)c1ccc2nc(Nc3ccc(C)c(Cl)c3)n(C3CCCCC3)c2c1 (centres undefined), COc1ccc(N2CCN(CCCC/C=C/c3ccc(NC(=O)c4cc(Cl)cc(Cl)c4)cc3)CC2)c(OC)c1, CC(C)(C)c1ccc(CN2CCC(NC(=O)c3cc(-c4cccc(C(F)(F)F)c4)cs3)C2)cc1 (centres undefined), COc1ccccc1/C=C/C(=O)NCCC1CCN(CCCCCNC(=O)/C=C/c2ccc(Cl)c(Cl)c2)CC1, O=C(NC1CC1)c1cnc(N2CCC(Oc3ccc(Cl)cc3)CC2)c(Cl)c1, Cc1ccc(C=C2SC(=Nc3ccccc3)NC2=O)c(C)c1, O=C(Nc1cccc(-c2cc3ccccc3[nH]2)c1)C1CCN(Cc2ccccc2O)CC1, C=CCN(c1nc(NC)nc(NCc2c(OC)cccc2OC)n1)C1CCCC1, O=C(/C=C/c1ccc(Cl)c(Cl)c1)NCCCCCN1CCCC(C(=O)Nc2cccc(Cl)c2)C1 (centres undefined), CN(CCCNCc1ccc2ccccc2c1)CCCNCc1ccc2ccccc2c1, Fc1cccc(COc2ccc(Nc3ncnc4sc(C#CC5CCCCN5)cc34)cc2Cl)c1 (centres undefined), COc1ccc(-c2cc(NCc3ccc(-n4ccnc4)cc3)nc(Nc3ccccc3)n2)cc1, Cc1cc(NN=Cc2ccccc2Cl)c2cccc(C)c2n1, Cc1cc(CN2CCC(Nc3ncc(-c4ccsc4)c4nc(C(F)(F)F)ccc34)CC2)no1, O=C(/C=C/c1ccc(Cl)c(Cl)c1)NCCCCN1CCCN(C(=O)Nc2cc(Cl)cc(Cl)c2)CC1, NC1CCN(c2nc(NCCCc3ccc(O)cc3)nc(NCc3ccccc3-c3ccccc3)n2)CC1, O=C(Nc1cccc(C(F)(F)F)c1)Nc1nc2ccc([N+](=O)[O-])cc2s1, CC(=O)Nc1cccc(CNCc2ccc(-c3cnc(N4CCCC(c5ccccc5)C4)nc3)cc2)c1 (centres undefined), CS(=O)(=O)N(c1cccc(F)c1)c1cc(C(=O)N[C@@H](Cc2ccccc2)[C@H](O)CNCc2cccc(C(F)(F)F)c2)cc(N2CCCC2=O)c1, CN(C)CCNC(=O)c1ccc(-c2cnc3ccc(NCc4ccc(Cl)c(Cl)c4)nn23)cc1
